Screening results deposited in PubChem by Sanford-Burnham Center for Chemical Genomics.
CYP2C19 inhib: blockers of cytochrome P450 2C19 activity – biochemical, luminescence, ADME assay, primary screen; CYP2C19 Supersomes, luciferin-H EGE luminescence, 30 min; inhibition, % at 5 µM; 96,000 compounds, 21% hits; AID 778, 2007;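 active means CYP2C19 inhibition above a set limit at 5 µM in the primary screen, cut at about 50% in these data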
Target sequence (P33261 whole entry, looked up): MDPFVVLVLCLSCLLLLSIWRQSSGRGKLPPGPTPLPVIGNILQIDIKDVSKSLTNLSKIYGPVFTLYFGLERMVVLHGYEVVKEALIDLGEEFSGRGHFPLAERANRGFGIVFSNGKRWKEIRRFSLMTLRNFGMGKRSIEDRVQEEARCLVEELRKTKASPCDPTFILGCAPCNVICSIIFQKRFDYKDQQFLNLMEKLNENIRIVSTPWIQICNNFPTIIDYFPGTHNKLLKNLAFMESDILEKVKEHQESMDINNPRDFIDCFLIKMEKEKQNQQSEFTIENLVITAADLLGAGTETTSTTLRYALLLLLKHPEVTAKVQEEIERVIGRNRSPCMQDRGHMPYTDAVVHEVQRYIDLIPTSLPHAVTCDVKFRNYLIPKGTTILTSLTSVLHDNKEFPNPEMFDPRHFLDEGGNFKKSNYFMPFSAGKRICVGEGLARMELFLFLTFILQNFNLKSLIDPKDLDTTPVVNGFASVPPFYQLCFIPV
CYP2C9 act: human CYP2C9 activators, primary screen, biochemical, luminescence. Cytochrome P450 2C9 (Homo sapiens), P11712. recombinant CYP2C9, luciferin-H conversion; active compounds read high; factor 1 = untreated enzyme, 0 = blocked. activation factor at 5 µM. 96,000 compounds, 1.4% hits. AID 1024, 2008;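 active means activation factor of 2 or more for CYP2C9 at a 5 µM dose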
CYP2C9 inhib: blockers of cytochrome P450 2C9 activity – biochemical, luminescence, ADME assay, primary screen; AID 777, 2007; 96,000 compounds, 20% hits; P11712; inhibition, % at 5 µM; CYP2C9 Supersomes, luciferin-H conversion;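 active means blocking of liver enzyme CYP2C9 beyond about 50% at 5 µM, limit read from the data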
CYP2C19 act: human CYP2C19 activators, primary screen, biochemical, luminescence | Cytochrome P450 2C19 (Homo sapiens), P33261 | recombinant CYP2C19, luciferin-H EGE luminescence; active compounds read high; 0 = fully inhibited enzyme, 1 = untreated enzyme | activation factor at 5 µM | 96,000 tested, under 10 active;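 active means activation factor of at least 2 at 5 µM in the primary screen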
A number is an active result; i = inactive. This is a sample that favours compounds with a hit; in the whole collection about 31% have one here.

SMILES	CYP2C19 inhib	CYP2C9 act	CYP2C9 inhib	CYP2C19 act
Cc1nc2ncnn2c(N2CCN(c3cccc(C(F)(F)F)c3)CC2)c1C	64	i	i	i
CCC(Sc1nncn1C)C(=O)Nc1ccccc1OC (stereo not given)	i	i	i	i
CC(C)C(C(=O)NCc1ccco1)N(C(=O)CNS(=O)(=O)c1ccccc1)C1CCCC1 (stereo not given)	i	i	i	i
Cn1cccc1Cc1nnc(SCC(=O)NCc2ccco2)n1-c1ccc(F)cc1	75.4	i	i	i
O=C(c1cc(C2CC2)on1)N1CCN(c2ccc(F)cc2)CC1	83.4	i	i	i
CCc1cccc(C)c1NC(=O)CSc1nc2ccccc2n1CC(=O)N(C)C	54	i	i	i
O=C(NCc1ccco1)C1CC(=O)N(c2ccc(F)cc2)C1 (stereo not given)	i	i	i	i
COc1cc(-c2cc(N)n(S(=O)(=O)c3ccc(F)cc3)n2)cc(OC)c1OC	79	i	82	i
COCCNC(=O)CSc1nc(-c2ccc(OC)c(OC)c2)cc(C(F)(F)F)n1	i	i	60	i
CSc1cccc(NC(=O)CN(c2ccc(C)cc2C)S(C)(=O)=O)c1	94.6	i	62.1	i
Cc1ccc(C)c(C(=O)CC2(O)C(=O)N(C)c3ccccc32)c1 (stereo not given)	i	i	i	i
CCOC(=O)N1CCC2(CC1)C(C#N)=C(N)OC1=C2C(=O)CC(C)(C)C1	i	i	54.4	i
CCCn1c(=O)c2ccccc2n2c(SCC(=O)c3ccccc3)nnc12	i	i	55	i
CC(=O)Nc1nonc1-n1nnc(C(=O)NCc2ccccc2)c1C	83.4	i	70.3	i
O=C(NCCC1=CCCCC1)C1CCCN(S(=O)(=O)c2cccnc2)C1 (stereo not given)	58.2	i	53.6	i
O=C(Cn1c(=O)[nH]c2ccsc2c1=O)NC1CCCCC1	i	i	i	i
COc1ccc(N2C(=O)CSC2c2ccncc2)cc1 (stereo not given)	i	i	58.0	i
c1ccc(Nc2cccc(Nc3ccccc3)n2)cc1	i	i	i	i
O=C(Nc1ccc(CN2CCOCC2)cc1)c1cccc(F)c1	i	i	i	i
Cc1ccccc1-c1nnc(SCC(=O)Nc2cccc(C)c2C)o1	i	i	i	i
COc1ccccc1-c1nnc(SCc2ccccn2)n1C	i	i	i	i
CCCCCn1c(=O)c(F)cn(Cc2ccc(OC)c([N+](=O)[O-])c2)c1=O	i	i	51.5	i
O=C(CCCSc1nnc(-c2cccs2)n1CC1CCCO1)c1ccccc1 (stereo not given)	73	i	69	i
Cc1cc(C)n(CC(=O)c2ccc(Br)cc2)c(=O)c1C#N	i	i	i	i
COc1ccccc1CNC(=O)CSc1nc2nc(C)cc(C)n2n1	i	i	i	i
SMILES	CYP2C19 inhib	CYP2C9 act	CYP2C9 inhib	CYP2C19 act
Cc1ccc(NC(=O)N/C=C/c2ccco2)cc1	i	i	i	i
CC(=O)Nc1c(C)ccc2nsnc12	i	i	i	i
CCOC(=O)c1cnn(-c2nc3c(C)cccc3s2)c1C	i	i	i	i
O=C(c1ccco1)n1nc(-c2ccc(Cl)cc2)nc1NCc1ccco1	i	i	i	i
Cc1cc2ccccc2c(=O)n1CC(=O)NCC(=O)N(C)C1CCCCC1	i	i	i	i
CCOC(=O)C1C(=O)NC(SCC(=O)OC)=C(C#N)C1c1ccccc1OCC (stereo not given)	68	i	i	i
COc1ccc(C(=O)NCCc2c[nH]c3ccccc23)cc1S(=O)(=O)N1CCOCC1	i	i	60.6	i
CCOC(=O)c1sc(-c2ccccc2)cc1N	90	i	80	i
CCOC(=O)Cc1csc(SCC(=O)Nc2cccc(C#N)c2)n1	66.1	i	79.9	i
O=c1c2nnn(Cc3ccccc3)c2ncn1C/C=C/c1ccccc1	i	i	i	i
S=c1[nH]nc(COc2ccc(Cl)cc2)o1	i	i	i	i
